Experimental data as given in PubChem BioAssay AID1159580 (chemical genetic matrix, 2015).
Where “and” joins values, the source holds several entries; their conditions need not be identical. Identical values can stand only once. The whole screen tested about 5,500 compounds, of which about 2,000 (36%) were called active. Roughly 18% stayed inconclusive and do not appear here. Cut-off read from the data, not from the text of the source: active = normalized growth mostly below about 0.91 (no sharp cut-off); inconclusive = no clear call, values can overlap the other calls; inactive = mostly above about 0.92. The list shows a part of the results.

Test: chemical genetic growth profiling, strain panel (AID 1159580);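 note: tested at 20 µM; growth read once vehicle control cultures reached saturation at 30 °C; 1 = growth at the plate median or of vehicle wells; lower values mean less growth of the strain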
Conditions: growth OD

Measured: normalized growth

C/C1=C\CCC(=O)C2CC(C)(C)C2CC1 (stereo unspecified)
inactive: S. cerevisiae deletion strains, locus YBR021W, strain FUR4, hits give low values 0.997 | S. cerevisiae deletion strains, locus YBR229C, strain ROT2, hits give low values 1.02 | S. cerevisiae deletion strains, locus YCL029C, strain bik1, hits give low values 1.03 | S. cerevisiae deletion strains, locus YDL035C, strain GPR1, hits give low values 0.999 | S. cerevisiae deletion strains, locus YDL074C, strain BRE1, hits give low values 1.02 | S. cerevisiae deletion strains, locus YDL101C, strain DUN1, hits give low values 1.03 | S. cerevisiae deletion strains, locus YDL134C, strain PPH21, hits give low values 1.04 | S. cerevisiae deletion strains, locus YDL185W, strain tfp1, hits give low values 1.03 | S. cerevisiae deletion strains, locus YDL192W, strain arf1, hits give low values 1.01 | S. cerevisiae deletion strains, locus YDR101C, strain arx1, hits give low values 1 | S. cerevisiae deletion strains, locus YDR162C, strain NBP2, hits give low values 1.03 | S. cerevisiae deletion strains, locus YDR318W, strain mcm21, hits give low values 1.03 | S. cerevisiae deletion strains, locus YDR388W, hits give low values 1.03 | S. cerevisiae deletion strains, locus YDR502C, strain sam2, hits give low values 1.03 | S. cerevisiae deletion strains, locus YEL061C, strain CIN8, hits give low values 1.02 | S. cerevisiae deletion strains, locus YER110C, hits give low values 1.04 | S. cerevisiae deletion strains, locus YER155C, strain BEM2, hits give low values 1.01 | S. cerevisiae deletion strains, locus YER167W, strain BCK2, hits give low values 1.01 | S. cerevisiae deletion strains, locus YGL078C, strain dbp3, hits give low values 1.02 | S. cerevisiae deletion strains, locus YGL086W, strain mad1, hits give low values 1.02 | S. cerevisiae deletion strains, locus YGL248W, strain PDE1, hits give low values 1.03 | S. cerevisiae deletion strains, locus YGR135W, strain pre9, hits give low values 1.07 | S. cerevisiae deletion strains, locus YGR252W, strain gcn5, hits give low values 1 | S. cerevisiae deletion strains, locus YHR030C, strain SLT2, hits give low values 1.02 and 1.01 | S. cerevisiae deletion strains, locus YHR079C, strain IRE1 (second series), hits give low values 1.02 | S. cerevisiae deletion strains, locus YHR079C, strain IRE1, hits give low values 1.01 | S. cerevisiae deletion strains, locus YHR094C, strain hxt1, hits give low values 1.02 | S. cerevisiae deletion strains, locus YHR129C, strain ARP1, hits give low values 1.01 | S. cerevisiae deletion strains, locus YHR200W, strain rpn10, hits give low values 1.03 | S. cerevisiae deletion strains, locus YIL066C, strain RNR3, hits give low values 1.02 | S. cerevisiae deletion strains, locus YIL073C, strain SPO22, hits give low values 1.08 | S. cerevisiae deletion strains, locus YIL125W, strain kgd1, hits give low values 1.02 | S. cerevisiae deletion strains, locus YIR030C, strain dcg1, hits give low values 1.02 | S. cerevisiae deletion strains, locus YJL095W, strain BCK1, hits give low values 1.07 and 1.02 | S. cerevisiae deletion strains, locus YJL134W, strain LCB3, hits give low values 1.02 | S. cerevisiae deletion strains, locus YJL168C, strain set2, hits give low values 1.02 | S. cerevisiae deletion strains, locus YJL187C, strain SWE1 (second series), hits give low values 1.04 | S. cerevisiae deletion strains, locus YJR043C, strain POL32, hits give low values 1.01 | S. cerevisiae deletion strains, locus YJR066W, strain TOR1, hits give low values 0.954 | S. cerevisiae deletion strains, locus YKL009W, strain mrt4, hits give low values 0.982 | S. cerevisiae deletion strains, locus YKL068W, hits give low values 1.02 | S. cerevisiae deletion strains, locus YKL085W, strain MDH1 (second series), hits give low values 1.01 | S. cerevisiae deletion strains, locus YKL085W, strain MDH1, hits give low values 1.01 | S. cerevisiae deletion strains, locus YKL190W, strain CNB1, hits give low values 1.01 | S. cerevisiae deletion strains, locus YKR001C, strain vps1, hits give low values 1.04 | S. cerevisiae deletion strains, locus YLR039C, strain RIC1, hits give low values 1.09 | S. cerevisiae deletion strains, locus YLR058C, strain SHM2, hits give low values 1.02 | S. cerevisiae deletion strains, locus YLR102C, strain apc9, hits give low values 1.02 | S. cerevisiae deletion strains, locus YLR113W, strain HOG1, hits give low values 1.03 | S. cerevisiae deletion strains, locus YLR262C, strain YPT6, hits give low values 1.1 | S. cerevisiae deletion strains, locus YLR268W, strain sec22, hits give low values 1.01 | S. cerevisiae deletion strains, locus YLR342W, strain FKS1 (second series), hits give low values 1.03 | S. cerevisiae deletion strains, locus YLR371W, strain rom2, hits give low values 1.04 | S. cerevisiae deletion strains, locus YLR418C, strain cdc73, hits give low values 1.04 | S. cerevisiae deletion strains, locus YML016C, strain PPZ1, hits give low values 1.03 | S. cerevisiae deletion strains, locus YML032C, strain rad52, hits give low values 1.02 | S. cerevisiae deletion strains, locus YML124C, strain tub3, hits give low values 1.02 | S. cerevisiae deletion strains, locus YMR078C, strain ctf18, hits give low values 1.02 | S. cerevisiae deletion strains, locus YMR223W, strain ubp8, hits give low values 1.01 | S. cerevisiae deletion strains, locus YMR307W, strain GAS1, hits give low values 1.09 | S. cerevisiae deletion strains, locus YNL067W, strain RPL9B, hits give low values 1.03 | S. cerevisiae deletion strains, locus YNL183C, strain NPR1, hits give low values 0.954 | S. cerevisiae deletion strains, locus YNL233W, strain BNI4, hits give low values 1.05 | S. cerevisiae deletion strains, locus YNL250W, strain rad50, hits give low values 1.07 | S. cerevisiae deletion strains, locus YNL271C, strain bni1, hits give low values 1.02 | S. cerevisiae deletion strains, locus YNL298W, strain CLA4, hits give low values 1.01 | S. cerevisiae deletion strains, locus YNL307C, strain MCK1, hits give low values 1.03 | S. cerevisiae deletion strains, locus YNR052C, strain pop2, hits give low values 1.04 | S. cerevisiae deletion strains, locus YOL006C, strain TOP1, hits give low values 1.1 | S. cerevisiae deletion strains, locus YOL012C, strain htz1 1.02 | S. cerevisiae deletion strains, locus YOL147C, strain pex11, hits give low values 1.01 | S. cerevisiae deletion strains, locus YOR061W, strain CKA2, hits give low values 1.02 | S. cerevisiae deletion strains, locus YOR069W, strain VPS5, hits give low values 1.02 | S. cerevisiae deletion strains, locus YOR136W, strain idh2, hits give low values 1.02 | S. cerevisiae deletion strains, locus YOR144C, strain elg1, hits give low values 1.02 | S. cerevisiae deletion strains, locus YOR184W, strain ser1, hits give low values 1 | S. cerevisiae deletion strains, locus YOR231W, strain MKK1, hits give low values 1 | S. cerevisiae deletion strains, locus YOR316C, strain cot1, hits give low values 1.03 | S. cerevisiae deletion strains, locus YPL055C, strain LGE1, hits give low values 1.05 | S. cerevisiae deletion strains, locus YPL256C, strain CLN2, hits give low values 0.999 | S. cerevisiae deletion strains, locus YPR119W, strain clb2, hits give low values 1.02 | S. cerevisiae deletion strains, locus YPR141C, strain kar3, hits give low values 1.03 | S. cerevisiae deletion strains, locus YPR163C, strain tif3, hits give low values 1.02 | S. cerevisiae deletion strains, locus YPR167C, strain met16, hits give low values 1.02 | S. cerevisiae deletion strains, strain wtn01, hits give low values 1.02 | S. cerevisiae strains, strain wild type, hits give low values 1.03
